From PubChem BioAssay (Tox21)
Records with an inconclusive call do not appear. Active and inactive are the calls of the source. Unless noted, calls come from the whole dose curve; as a rule, active = well fitted curve in the direction sought with a large enough effect in the repeat runs; inconclusive = weak or mixed curves; inactive = flat fitted curve, though single readings scatter.

What was measured:
[1] = qHTS assay to test for compound auto fluorescence at 535 nm (green) in HEK293 cells (AID 720680)
[2] = qHTS assay to test for compound auto fluorescence at 460 nm (blue) in HEK293 cell free culture (AID 720681)
How it was run: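 Test compounds were pinned into cell-free culture medium (DMEM with 10% FBS) and fluorescence was read directly at Ex/Em 405/460 nm. Signals were expressed as fluorescence equivalents of triamterene, with DMSO vehicle as control.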

[3] = qHTS assay to test for compound auto fluorescence at 535 nm (green) in HEK293 cell free culture (AID 720682)
How it was run: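 Each library compound, or DMSO control, is added by pintool to medium alone, comprising DMEM and 10% FBS. Emission at 535 nm following 485 nm excitation is quantified against fluorescein.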

[4] = qHTS assay to test for compound auto fluorescence at 590 nm (red) in HEK293 cell free culture (AID 720683)
How it was run: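 Tox21 10K library compounds were pinned into cell-free DMEM with 10% FBS and fluorescence was read at excitation 540 nm. Activity is expressed as Rose Bengal sodium equivalency.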

[5] = qHTS assay to test for compound auto fluorescence at 590 nm (red) in HepG2 cell free culture (AID 720684)
How it was run: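 Readout: intrinsic compound fluorescence at 590 nm emission after 540 nm excitation, scaled to Rose Bengal sodium. Matrix was cell-free MEM with 10% FBS; DMSO vehicle wells served as control.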

[6] = qHTS assay to test for compound auto fluorescence at 460 nm (blue) in HepG2 cell free culture (AID 720685)
How it was run: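 Cell-free plates of MEM plus 10% FBS received 23 nL compound or DMSO vehicle; blue-channel (405/460 nm) intensity scored against triamterene as reference fluorophore.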

[7] = qHTS assay to test for compound auto fluorescence at 535 nm (green) in HepG2 cell free culture (AID 720686)
[8] = qHTS assay to test for compound auto fluorescence at 460 nm (blue) in HepG2 cells (AID 720687)
How it was run: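 Cells (2,000/well in MEM with 10% FBS) attached overnight at 37 C, then were exposed to compound or DMSO for 1 hr at 37 C, 5% CO2. Fluorescence read at Ex/Em 405/460 nm, expressed as triamterene-equivalent signal.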

[9] = target: Glucocorticoid receptor (Homo sapiens) (UniProt P04150); experiment: qHTS assay to identify small molecule agonists of the glucocorticoid receptor (GR) signaling pathway (AID 720691; active = well fitted activation curve with a large enough effect in the signal ratio in the repeat runs, not every such curve was filed as active; the % refers to the signal ratio)
Chain of Glucocorticoid receptor (Homo sapiens) (P04150 whole entry, looked up): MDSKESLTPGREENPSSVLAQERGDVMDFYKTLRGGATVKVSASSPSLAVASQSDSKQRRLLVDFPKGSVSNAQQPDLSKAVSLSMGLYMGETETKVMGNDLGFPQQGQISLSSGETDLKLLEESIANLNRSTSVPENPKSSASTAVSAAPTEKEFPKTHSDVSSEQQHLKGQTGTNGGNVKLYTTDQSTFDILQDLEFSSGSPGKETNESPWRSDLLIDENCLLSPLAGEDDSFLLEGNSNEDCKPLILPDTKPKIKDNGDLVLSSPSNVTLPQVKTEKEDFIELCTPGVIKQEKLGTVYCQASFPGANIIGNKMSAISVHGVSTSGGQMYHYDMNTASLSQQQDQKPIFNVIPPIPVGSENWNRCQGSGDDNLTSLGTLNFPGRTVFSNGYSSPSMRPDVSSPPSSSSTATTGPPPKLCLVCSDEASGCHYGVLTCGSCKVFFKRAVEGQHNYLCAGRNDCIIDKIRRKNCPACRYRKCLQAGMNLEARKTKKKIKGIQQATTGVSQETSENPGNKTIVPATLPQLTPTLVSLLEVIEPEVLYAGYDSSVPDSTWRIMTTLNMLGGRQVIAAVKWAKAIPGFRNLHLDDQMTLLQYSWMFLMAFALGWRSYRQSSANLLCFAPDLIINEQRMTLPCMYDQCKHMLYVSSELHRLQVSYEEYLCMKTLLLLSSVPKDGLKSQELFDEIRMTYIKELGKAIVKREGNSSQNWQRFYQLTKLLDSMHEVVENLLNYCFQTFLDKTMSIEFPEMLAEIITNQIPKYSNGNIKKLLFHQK
How it was run: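 Agonist-mode qHTS in HeLa cells stably expressing a glucocorticoid-response-element beta-lactamase reporter. Fluorescence intensity read with FRET substrate (2 h, room temperature) after 18 h compound treatment at 37 C.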
% is set by controls: 0 for no effect and ±100 for the full control effect.

C=CCOC(=O)/C=C\C(=O)OCC=C
inactive: outcome [1] | Potency [2] | outcome [3] | outcome [4] | outcome [5] | Potency [6] | outcome [7] | Potency [8] | Potency [9]

Fc1ccccc1[C@@H](F)COC1CCC(Nc2ncnc3[nH]ncc23)CC1 (stereo not given in full)
inactive: outcome [1] | Potency [2] | outcome [3] | outcome [4] | outcome [5] | Potency [6] | outcome [7] | Potency [8]

Cc1cc(S(=O)(=O)O)ccc1N=Nc1c(O)ccc2ccccc12
inactive: outcome [1] | Potency [2] | outcome [3] | outcome [4] | outcome [5] | Potency [6] | outcome [7] | Potency [8]

CNC(=O)N(c1ccccc1)c1ccccc1
inactive: outcome [1] | Potency [2] | outcome [3] | outcome [4] | outcome [5] | Potency [6] | outcome [7] | Potency [8]

CCCc1c(OCCCOc2ccc(OCC(=O)O)cc2)ccc(C(C)=O)c1O
inactive: outcome [1] | Potency [2] | outcome [3] | outcome [4] | outcome [5] | Potency [6] | outcome [7] | Potency [8] | Potency [9]

COC(=O)[C@@H]1CC2=CC(=O)CC[C@]2(C)[C@@]23O[C@@H]2C[C@@]2(C)[C@@H](CC[C@@]24CCC(=O)O4)[C@H]13
inactive: outcome [1] | Potency [2] | outcome [3] | outcome [4] | outcome [5] | Potency [6] | outcome [7] | Potency [8]

Cc1nc2ccccn2c(=O)c1CCN1CCC(C(=O)c2ccc(F)cc2)CC1
inactive: outcome [1] | Potency [2] | outcome [3] | outcome [4] | outcome [5] | Potency [6] | outcome [7] | Potency [8] | Potency [9]

COc1cc2[nH]c(=O)[nH]c(=O)c2cc1OC
inactive: fluorescence, % of fluorescein [1] 0.0875% [at 18.6 µM] | fluorescence, % of fluorescent control [2] 0.0899% [at 18.6 µM] | activity change [3] 0.0939% [at 18.6 µM] | fluorescence, % of fluorescent control [4] 0.224% [at 18.6 µM] | fluorescence, % of Rose Bengal [5] 0.0628% [at 18.6 µM] | fluorescence, % of fluorescent control [6] -0.0173% [at 18.6 µM] | fluorescence, % of fluorescein control [7] -0.0155% [at 18.6 µM] | fluorescence, % of fluorescent control [8] 0.0151% [at 18.6 µM]

CC1=C(/C=C/C(C)=C\C=C\C(C)=C\C(=O)O)C(C)(C)CCC1
inactive: outcome [1] | Potency [2] | outcome [3] | outcome [4] | outcome [5] | Potency [6] | outcome [7] | Potency [8]

COc1ccc(CCC(=O)c2c(O)cc(O[C@@H]3O[C@H](CO)[C@@H](O)[C@H](O)[C@H]3O[C@@H]3O[C@@H](C)[C@H](O)[C@@H](O)[C@H]3O)cc2O)cc1O
inactive: outcome [1] | Potency [2] | outcome [3] | outcome [4] | outcome [5] | Potency [6] | outcome [7] | Potency [8]

CO[C@H]1C=CO[C@@]2(C)Oc3c(C)c(O)c4c(O)c(c5c(c4c3C2=O)=NC2(CCN(CC(C)C)CC2)N=5)NC(=O)/C(C)=C\C=C/[C@H](C)[C@H](O)[C@@H](C)[C@@H](O)[C@@H](C)[C@H](OC(C)=O)[C@@H]1C
inactive: outcome [1] | Potency [2] | outcome [3] | outcome [4] | outcome [5] | Potency [6] | outcome [7] | Potency [8] | Potency [9]

CCc1nn(CCCN2CCN(c3cccc(Cl)c3)CC2)c(=O)n1CCOc1ccccc1
inactive: outcome [1] | Potency [2] | outcome [3] | outcome [4] | outcome [5] | Potency [6] | outcome [7] | Potency [8]

OC(CCCN1CCCCC1)(c1ccccc1)c1ccccc1
inactive: outcome [1] | Potency [2] | outcome [3] | outcome [4] | outcome [5] | Potency [6] | outcome [7] | Potency [8]

CC1C2CC(CC2C2CCCC(O)C2)C1(C)C (stereo not given)
inactive: outcome [1] | Potency [2] | outcome [3] | outcome [4] | outcome [5] | Potency [6] | outcome [7] | Potency [8]

Brc1cc(-c2ccc(Br)c(Br)c2Br)cc(Br)c1Br
inactive: outcome [1] | Potency [2] | outcome [3] | outcome [4] | outcome [5] | Potency [6] | outcome [7] | Potency [8] | Potency [9]

CCOC(=N)CC(=O)OCC
inactive: outcome [1] | Potency [2] | outcome [3] | outcome [4] | outcome [5] | Potency [6] | outcome [7] | Potency [8]

CC(=O)CC(c1ccc([N+](=O)[O-])cc1)c1c(O)c2ccccc2oc1=O (stereo not given)
inactive: fluorescence, % of fluorescein [1] 0.0049% [at 18.6 µM] | fluorescence, % of fluorescent control [2] -0.0081% [at 18.6 µM] | activity change [3] 0.0438% [at 18.6 µM] | fluorescence, % of fluorescent control [4] -0.0043% [at 18.6 µM] | fluorescence, % of Rose Bengal [5] 0.571% [at 18.6 µM] | fluorescence, % of fluorescent control [6] -0.0473% [at 18.6 µM] | fluorescence, % of fluorescein control [7] 0.0092% [at 18.6 µM] | fluorescence, % of fluorescent control [8] -0.107% [at 18.6 µM]

CCCCC/C(=C\c1ccccc1)CO
inactive: outcome [1] | Potency [2] | outcome [3] | outcome [4] | outcome [5] | Potency [6] | outcome [7] | Potency [8]

O=C(Nc1ccccc1)Nc1ccccc1
inactive: outcome [1] | Potency [2] | outcome [3] | outcome [4] | outcome [5] | Potency [6] | outcome [7] | Potency [8]

CCCCC1C(=O)N(c2ccccc2)N(c2ccc(O)cc2)C1=O (stereo not given)
inactive: fluorescence, % of fluorescein [1] -0.124% [at 18.6 µM] | fluorescence, % of fluorescent control [2] -0.0788% [at 18.6 µM] | activity change [3] -0.39% [at 18.6 µM] | fluorescence, % of fluorescent control [4] 0.0102% [at 18.6 µM] | fluorescence, % of Rose Bengal [5] -0.239% [at 18.6 µM] | fluorescence, % of fluorescent control [6] -0.111% [at 18.6 µM] | fluorescence, % of fluorescein control [7] -0.17% [at 18.6 µM] | fluorescence, % of fluorescent control [8] -0.0848% [at 18.6 µM]

CCn1cc(C(=O)O)c(=O)c2cc(F)c(N3CCNCC3)nc21
inactive: fluorescence, % of fluorescein [1] -0.0016% [at 18.6 µM] | fluorescence, % of fluorescent control [2] -0.0171% [at 18.6 µM] | activity change [3] 0.0215% [at 18.6 µM] | fluorescence, % of fluorescent control [4] -0.252% [at 18.6 µM] | fluorescence, % of Rose Bengal [5] -0.483% [at 18.6 µM] | fluorescence, % of fluorescent control [6] -0.0969% [at 18.6 µM] | fluorescence, % of fluorescein control [7] -0.0379% [at 18.6 µM] | fluorescence, % of fluorescent control [8] -0.0048% [at 18.6 µM]

CCCOc1ccc(S(=O)(=O)N2CCN(CC)CC2)cc1-c1nc2c(CC)n(Cc3ccccn3)nc2c(=O)[nH]1
inactive: outcome [1] | Potency [2] | outcome [3] | outcome [4] | outcome [5] | Potency [6] | outcome [7] | Potency [8] | Potency [9]

CO[C@H]1O[C@H](CO)[C@@H](O)[C@H](O)[C@H]1O
inactive: outcome [1] | Potency [2] | outcome [3] | outcome [4] | outcome [5] | Potency [6] | outcome [7] | Potency [8]
